In all, about 4,800 compounds went through this assay and about 420 (8.8%) showed an effect of 50% or more. The sample as a whole holds a higher share of strong results than the screen did.
Tested on: Plasmodium falciparum
Assay: Confirmatory screen in NF54 nanoGlo assay, in single point, at 2uM, 72h
Type: functional, Erythrocyte
Conditions: timepoint 72 hour

Row | SMILES | % Inhibition
1 | CC(C)c1ccc(-c2noc(CCN3CCN(CCCN(C)C)CC3)n2)cc1 | 25%
2 | Cc1cc(O)c(Cl)cc1-c1cccc2c(N)ccnc12 | 91%
3 | Cc1cnccc1NCCNCc1cccc(OCCCCN2CCOCC2)c1 | 95%
4 | Cc1nc2ccc(CNC3CCN(c4ccc(F)c(F)c4)CC3)cc2[nH]1 | 56%
5 | CN(C)C1(CNc2nc(C(F)(F)F)nc3cc4c(cc23)OCO4)CCCCCC1 | 49%
6 | Nc1nc(NCC2CCN(CCc3ccccc3)CC2)cc([C@H]2C[C@@H](N)C2)n1 | 23%
7 | CC(C)c1ccc(-c2nc(CN3CCCCC3)cc(CN3CCCCC3)c2O)cc1 | 93%
8 | COc1ccc2c(C)cc(NCCCN3CCC[C@H](C(N)=O)C3)nc2c1 | 87%
9 | Cc1nc(-c2ccccn2)nc(NC2CCN(CC(F)F)CC2)c1C | 35%
10 | COc1ccc2c(N3CC[C@H](CN4CCCC4)C3)ccnc2c1 | 99%
11 | Nc1ccnc2ccc(-c3ccc(C(=O)NCC4CCOCC4)cc3)cc12 | 77%
12 | COc1ccc2nc(C)cc(NCc3cccc(NC(=O)c4ccco4)c3)c2c1 | 96%
13 | c1cc(CN2CCN(c3cc(N4CCN(Cc5ccncc5)CC4)ncn3)CC2)ccn1 | 0%
14 | CN(CCCn1ccnc1)c1ccnc2cc(Br)ccc12 | 99%
15 | CCN(Cc1cnn(-c2cccc(Cl)c2)c1)CC1CCN(C2CCN(C)CC2)CC1 | 79%
16 | CCc1oc2ccccc2c1CNC[C@H](O)c1ccc(Cl)cc1 | 99%
17 | CN(C)C1CCN(CCN[C@H]2CCc3ccc(F)cc32)CC1 | 85%
18 | c1cc(CNC2CCN(C[C@H]3CCOC3)CC2)c2cc[nH]c2c1 | -7%
19 | Brc1ccc2[nH]c3c(c2c1)CCCC3NC1CCc2[nH]cnc2C1 (stereo unspecified) | 97%
20 | COc1ccc2[nH]cc(C3=CCN(c4ccc5nnc(-c6ccccc6F)n5n4)CC3)c2c1 | 51%
21 | CN1CCN(CCc2ccc(N[C@H]3CCCN(Cc4ccccc4)C3(C)C)cc2)CC1 | 10%
22 | Nc1ccnc(-c2cccc3[nH]ccc23)c1 | 6%
23 | CN1CCN(CCNC2CCN3CCCC3C2)C(c2ccccc2)C1 (stereo unspecified) | 32%
24 | CC1(N2CCC2)CCC(NC[C@H]2CCN(Cc3ccccc3)C2)CC1 (stereo partly specified) | 66%

Row | SMILES | % Inhibition
25 | Cc1cc(N2CCC(NC3CCNC(c4ccccc4)C3)CC2)nc(C)n1 (stereo unspecified) | 30%
26 | CCOc1ccc2nc(N3CCC(N4CCC([C@H](O)c5cccnc5)CC4)CC3)nc(C)c2c1 | 29%
27 | COc1cc2nc(NCC3(N4CCN(C)CC4)CCCC3)cc(C)c2cc1OC | 84%
28 | Cc1cnccc1NCCNCc1cnc(N2CCCCC2)nc1 | 61%
29 | O[C@H]1CCN(Cc2cccc(NCc3cn4ccnc4s3)c2)C1 | 38%
30 | Cc1ccc(-c2cccc3c(C(=O)NCCCN4CCC(N5CCCCC5)CC4)cc(C)nc23)cc1 | 98%
31 | O=C(NCc1cccc(-c2cccnc2)c1)N[C@H]1CCN(C2CCCCC2)C1 | 48%
32 | NCCCCc1c(-c2cccnc2)[nH]c2c(Cl)cc(Cl)cc12 | 55%
33 | CN1CCN(CCOc2ccccc2CN(C)Cc2cc3cc(F)ccc3[nH]2)CC1 | 87%
34 | CCN1CCC[C@H](Nc2cccc(-n3ccnc3)n2)C1 | 33%
35 | Cc1nc(N2CCN(C)CC2)cc(N2CCN(S(=O)(=O)c3ccccc3C(F)(F)F)CC2)n1 | 67%
36 | Cc1cccc(N2CCC(NCc3cc(C)cc(CN4CCN(C)CC4)c3C)CC2)c1 | 61%
37 | Cc1cc(C)c(CN2CCN(C)CC2)cc1CNCCCn1ccnc1C | 38%
38 | CN(C[C@H](O)COc1cccc(CNCCCOc2cccnc2)c1)C1CCCCC1 | 30%
39 | c1ccc2c(CNCCC3CCN(c4ccncc4)CC3)csc2c1 | 77%
40 | Cc1cc(C)c(-c2csc(Nc3ncnc4[nH]ncc34)n2)cc1C | 19%
41 | Cc1cc(NCCCN2CCC[C@H](O)C2)c2cc(F)ccc2n1 | 28%
42 | Fc1ccc(N2CCC(N[C@@H]3COC4(CCNCC4)C3)CC2)cc1F | 13%
43 | CCOc1cc(C(=O)NC2CCN(CC3CCCC3)CC2)cc(-c2ccccc2)c1OC | 95%
44 | O=C(NCC1CC1)c1cc2c(OCc3ccc(Cl)cc3)cccc2[nH]1 | 57%
45 | Cn1nnc(C(=O)N2CCCCC23CCCCCC3)n1 | 68%
46 | FC(F)(F)c1ccc(N2CCC[C@H](NC3CCN(Cc4ccco4)CC3)C2)nc1 | 21%
47 | CN1CCC(N(Cc2ccccc2)C(=O)c2cc3cnccc3[nH]2)CC1 | 61%
48 | CN1CCN(CCCCNC2CC3CCC(C2)N3Cc2ccccc2)CC1 (stereo unspecified) | 34%

Row | SMILES | % Inhibition
49 | O=C(NCCN1CCCCC1)c1cccc(-c2cnc3ccc(F)cn23)c1 | 26%
50 | CN(c1ccccc1)c1ccc(CN2CCN([C@H]3CCNC3)CC2)cc1 | 54%
51 | Clc1ccc2[nH]c3c(c2c1)CCCC3NC1CCN(C2CCOC2)CC1 (stereo unspecified) | 81%
52 | CCN(C)CC1CCN(c2nc(NCCOC)nc(N3CCC(CN(C)CC)C3)n2)C1 (stereo unspecified) | 1%
53 | Cc1nc2ccc(Oc3ccccc3)cc2c(O)c1CN(C)C1CCN(C)CC1 | 22%
54 | Cn1cncc1[C@@H]1CNC[C@H]1CNC(=O)c1ccccc1NC1CCCCC1 | 79%
55 | COCCN1CCC[C@@]2(CCN(c3ccnc4cc(Cl)ccc34)C2)C1 | 99%
56 | Cc1sc2nc(-c3ccccn3)nc(NCCc3nccn3C)c2c1-c1ccccc1 | 71%
57 | Cc1cc(N2CC3COCCC3(C(=O)O)C2)nc2ccc(F)cc12 (stereo unspecified) | -2%
58 | COC(CN(Cc1nc(N)nc(Nc2ccc(C)cc2)n1)Cc1nc(N)nc(Nc2ccc(C)cc2)n1)OC | 84%
59 | COc1ccccc1-c1csc(C2CCN(CC[C@H]3CCCN3C)CC2)n1 | 26%
60 | CCN(Cc1[nH]c2ccc(Cl)cc2c1C)CC1CCN(C2CCN(C)CC2)CC1 | 89%
61 | Nc1cc(N2CCC(c3nc4cc(F)ccc4[nH]3)CC2)nc(N2CCOCC2)n1 | 39%
62 | CN(C)Cc1cccc(CCNCc2csc(-c3ccc(C(F)(F)F)cc3)n2)c1 | 74%
63 | COc1ccc2cc(-c3cc(N)ccn3)[nH]c2c1 | 55%
64 | Nc1ccc(-c2cc(OC(F)(F)F)ccc2O)cn1 | 11%
65 | CCN1CCN(c2ccccc2CNCCC2CCN(C)CC2)CC1 | 18%
66 | N[C@H]1CC[C@@H](NC2CCN(c3ccc(F)c(F)c3)CC2)CC1 | 45%
67 | CCC1(NC(=O)c2cc(C)c3ccccc3n2)CCOCC1 | 10%
68 | c1ccc(CN2CCC(CCNC[C@@H]3CCCN4CCCC[C@H]34)CC2)cc1 | 61%
69 | c1ccc(CNc2ccc(-c3noc(C45CCCN(CCC4)C5)n3)cn2)cc1 | 82%
70 | CCN1CCC(N2CCC(C(=O)NCCc3ccc(OC(F)(F)F)cc3)CC2)CC1 | 48%
71 | NC(=O)[C@]1(O)CCN(c2ccnc3ccc(Oc4ccccc4)cc23)C1 | 29%

— ChEMBL document CHEMBL5308541, “MAIP: An Open-Source Tool to Enrich High-Throughput Screening Output and Identify Novel, Druglike Molecules with Antimalarial Activity” (ACS Med Chem Lett, 2023)
